# What was measured:
# [1] = target: Serine/threonine-protein kinase PAK 6 (Homo sapiens) (UniProt Q9NQU5); settings: at 1 µM;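 note: values are mean percent inhibition of PAK6 kinase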
# [2] = system: Tyrosine-protein kinase ABL1 (Homo sapiens), P00519 [E255K]; settings: at 0.1 µM
# [3] = system: Tyrosine-protein kinase ABL1 (Homo sapiens), P00519 [E255K]; settings: at 1 µM
# [4] = system: Tyrosine-protein kinase ABL1 (Homo sapiens), P00519 [H396P]; settings: at 0.1 µM
# [5] = system: Tyrosine-protein kinase ABL1 (Homo sapiens), P00519 [H396P]; settings: at 1 µM
# [6] = system: Tyrosine-protein kinase ABL1 (Homo sapiens), P00519 [M351T]; settings: at 0.1 µM
# [7] = system: Tyrosine-protein kinase ABL1 (Homo sapiens), P00519 [M351T]; settings: at 1 µM
# [8] = system: Tyrosine-protein kinase ABL1 (Homo sapiens), P00519 [Q252H]; settings: at 0.1 µM
# [9] = system: Tyrosine-protein kinase ABL1 (Homo sapiens), P00519 [Q252H]; settings: at 1 µM
# [10] = system: Tyrosine-protein kinase ABL1 (Homo sapiens), P00519 [T315I]; settings: at 0.1 µM
# [11] = system: Tyrosine-protein kinase ABL1 (Homo sapiens), P00519 [T315I]; settings: at 1 µM
# [12] = system: Tyrosine-protein kinase ABL1 (Homo sapiens), P00519 [Y253F]; settings: at 0.1 µM
# [13] = system: Tyrosine-protein kinase ABL1 (Homo sapiens), P00519 [Y253F]; settings: at 1 µM
# [14] = target: Tyrosine-protein kinase ABL1 (Homo sapiens) (UniProt P00519); settings: at 0.1 µM
# [15] = target: Tyrosine-protein kinase ABL1 (Homo sapiens) (UniProt P00519); settings: at 1 µM
# [16] = target: ALK tyrosine kinase receptor (Homo sapiens) (UniProt Q9UM73); settings: at 0.1 µM
# Chain of ALK tyrosine kinase receptor (Homo sapiens) (Q9UM73 19-1620 limits assumed): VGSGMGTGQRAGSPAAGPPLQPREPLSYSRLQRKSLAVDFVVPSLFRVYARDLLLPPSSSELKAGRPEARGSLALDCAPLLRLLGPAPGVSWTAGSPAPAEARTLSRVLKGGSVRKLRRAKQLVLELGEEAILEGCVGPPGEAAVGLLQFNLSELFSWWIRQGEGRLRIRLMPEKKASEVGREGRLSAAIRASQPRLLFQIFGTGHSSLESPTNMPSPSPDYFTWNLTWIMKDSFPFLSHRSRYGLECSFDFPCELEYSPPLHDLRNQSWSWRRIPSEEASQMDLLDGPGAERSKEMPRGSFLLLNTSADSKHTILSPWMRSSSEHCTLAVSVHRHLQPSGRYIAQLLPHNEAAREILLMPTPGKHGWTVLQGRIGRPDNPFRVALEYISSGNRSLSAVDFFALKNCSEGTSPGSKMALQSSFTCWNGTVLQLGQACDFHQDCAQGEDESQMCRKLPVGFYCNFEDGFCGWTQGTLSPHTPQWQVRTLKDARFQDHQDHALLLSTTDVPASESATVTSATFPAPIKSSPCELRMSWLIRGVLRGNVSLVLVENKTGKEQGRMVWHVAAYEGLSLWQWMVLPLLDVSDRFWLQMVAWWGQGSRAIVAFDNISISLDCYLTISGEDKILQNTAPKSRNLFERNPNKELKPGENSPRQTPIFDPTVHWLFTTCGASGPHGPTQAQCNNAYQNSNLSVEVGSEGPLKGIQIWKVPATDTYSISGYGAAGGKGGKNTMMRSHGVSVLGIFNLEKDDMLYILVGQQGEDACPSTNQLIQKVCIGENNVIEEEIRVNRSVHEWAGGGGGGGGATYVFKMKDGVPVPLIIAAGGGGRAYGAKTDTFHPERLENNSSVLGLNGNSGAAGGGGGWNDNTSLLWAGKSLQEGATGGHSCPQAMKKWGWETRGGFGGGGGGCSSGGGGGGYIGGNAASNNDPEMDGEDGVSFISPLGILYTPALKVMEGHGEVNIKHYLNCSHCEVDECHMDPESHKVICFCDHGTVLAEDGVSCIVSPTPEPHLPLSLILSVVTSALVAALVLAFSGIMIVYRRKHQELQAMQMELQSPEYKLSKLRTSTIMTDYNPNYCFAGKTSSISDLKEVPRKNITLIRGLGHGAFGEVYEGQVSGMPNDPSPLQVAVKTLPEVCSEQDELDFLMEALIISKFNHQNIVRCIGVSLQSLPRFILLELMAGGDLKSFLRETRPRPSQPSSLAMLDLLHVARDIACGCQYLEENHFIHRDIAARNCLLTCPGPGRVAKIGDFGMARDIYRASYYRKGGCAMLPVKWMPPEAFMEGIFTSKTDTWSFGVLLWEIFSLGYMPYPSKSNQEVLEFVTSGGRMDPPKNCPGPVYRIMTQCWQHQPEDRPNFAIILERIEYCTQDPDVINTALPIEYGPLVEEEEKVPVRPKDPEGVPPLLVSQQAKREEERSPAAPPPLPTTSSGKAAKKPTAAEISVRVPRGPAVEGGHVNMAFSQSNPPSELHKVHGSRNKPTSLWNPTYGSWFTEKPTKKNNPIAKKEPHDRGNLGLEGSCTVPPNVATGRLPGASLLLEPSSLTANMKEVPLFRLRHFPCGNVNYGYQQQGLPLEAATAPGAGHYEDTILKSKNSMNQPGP
# [17] = target: ALK tyrosine kinase receptor (Homo sapiens) (UniProt Q9UM73); settings: at 1 µM
# [18] = target: Tyrosine-protein kinase ABL2 (Homo sapiens) (UniProt P42684); settings: at 0.1 µM
# Chain of Tyrosine-protein kinase ABL2 (Homo sapiens) (P42684 whole entry): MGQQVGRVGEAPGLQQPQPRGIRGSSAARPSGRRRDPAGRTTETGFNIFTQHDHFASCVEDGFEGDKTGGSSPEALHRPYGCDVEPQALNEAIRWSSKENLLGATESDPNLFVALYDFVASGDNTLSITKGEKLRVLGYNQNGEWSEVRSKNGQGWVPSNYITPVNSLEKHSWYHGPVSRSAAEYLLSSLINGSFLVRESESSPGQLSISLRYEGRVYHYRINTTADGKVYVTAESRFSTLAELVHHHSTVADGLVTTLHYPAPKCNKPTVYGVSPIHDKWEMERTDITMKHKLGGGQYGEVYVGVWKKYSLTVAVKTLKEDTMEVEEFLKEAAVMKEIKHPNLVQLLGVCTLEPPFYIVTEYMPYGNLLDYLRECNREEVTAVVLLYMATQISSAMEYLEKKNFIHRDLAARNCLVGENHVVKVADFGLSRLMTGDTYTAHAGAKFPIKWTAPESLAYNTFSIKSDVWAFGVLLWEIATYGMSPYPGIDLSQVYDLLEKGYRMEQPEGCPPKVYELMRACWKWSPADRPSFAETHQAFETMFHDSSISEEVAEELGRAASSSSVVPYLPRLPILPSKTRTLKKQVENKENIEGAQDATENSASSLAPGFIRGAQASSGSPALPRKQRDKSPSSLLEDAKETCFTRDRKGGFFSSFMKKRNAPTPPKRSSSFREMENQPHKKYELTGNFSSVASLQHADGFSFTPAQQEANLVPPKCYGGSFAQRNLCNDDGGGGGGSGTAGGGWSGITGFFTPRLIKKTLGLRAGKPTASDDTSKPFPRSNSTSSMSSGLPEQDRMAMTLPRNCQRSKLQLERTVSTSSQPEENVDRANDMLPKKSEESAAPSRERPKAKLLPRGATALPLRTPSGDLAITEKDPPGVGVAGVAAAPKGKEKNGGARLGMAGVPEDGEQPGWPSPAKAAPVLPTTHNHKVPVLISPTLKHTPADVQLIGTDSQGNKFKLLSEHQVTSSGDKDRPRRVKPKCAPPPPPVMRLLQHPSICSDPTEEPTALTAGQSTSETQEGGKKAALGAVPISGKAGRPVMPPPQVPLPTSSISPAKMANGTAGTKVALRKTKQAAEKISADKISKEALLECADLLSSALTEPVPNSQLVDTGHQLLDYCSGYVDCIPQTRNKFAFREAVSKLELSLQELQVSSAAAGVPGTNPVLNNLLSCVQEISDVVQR
# [19] = target: Tyrosine-protein kinase ABL2 (Homo sapiens) (UniProt P42684); settings: at 1 µM
# [20] = target: Tyrosine-protein kinase receptor UFO (Homo sapiens) (UniProt P30530); settings: at 0.1 µM;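 note: values are mean percent inhibition of AXL from the GSK PKIS screen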
# Chain of Tyrosine-protein kinase receptor UFO (Homo sapiens) (P30530 whole entry): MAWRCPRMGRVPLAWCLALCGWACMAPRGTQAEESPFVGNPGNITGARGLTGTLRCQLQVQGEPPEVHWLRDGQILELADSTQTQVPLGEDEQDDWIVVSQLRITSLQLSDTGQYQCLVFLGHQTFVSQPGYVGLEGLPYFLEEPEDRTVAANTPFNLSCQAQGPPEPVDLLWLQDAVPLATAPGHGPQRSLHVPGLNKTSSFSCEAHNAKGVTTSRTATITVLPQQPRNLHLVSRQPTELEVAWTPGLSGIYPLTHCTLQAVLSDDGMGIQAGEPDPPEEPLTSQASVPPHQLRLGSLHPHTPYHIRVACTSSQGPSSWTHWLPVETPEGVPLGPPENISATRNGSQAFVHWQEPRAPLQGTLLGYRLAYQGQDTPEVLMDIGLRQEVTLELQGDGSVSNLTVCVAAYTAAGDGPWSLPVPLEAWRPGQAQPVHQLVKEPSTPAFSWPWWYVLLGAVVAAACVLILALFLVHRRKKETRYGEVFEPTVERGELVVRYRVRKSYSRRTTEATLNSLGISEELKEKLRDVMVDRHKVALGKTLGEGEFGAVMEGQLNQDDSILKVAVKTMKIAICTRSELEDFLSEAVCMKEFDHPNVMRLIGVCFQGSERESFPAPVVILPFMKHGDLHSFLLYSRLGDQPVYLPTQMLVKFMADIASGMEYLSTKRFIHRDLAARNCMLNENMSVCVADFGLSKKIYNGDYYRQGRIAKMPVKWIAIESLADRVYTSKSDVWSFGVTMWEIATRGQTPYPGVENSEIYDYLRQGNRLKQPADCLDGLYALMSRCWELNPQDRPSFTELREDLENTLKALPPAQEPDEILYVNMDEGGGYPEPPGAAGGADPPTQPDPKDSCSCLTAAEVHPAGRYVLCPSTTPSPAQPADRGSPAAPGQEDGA
# Chain of Serine/threonine-protein kinase PAK 6 (Homo sapiens) (Q9NQU5 whole entry, looked up): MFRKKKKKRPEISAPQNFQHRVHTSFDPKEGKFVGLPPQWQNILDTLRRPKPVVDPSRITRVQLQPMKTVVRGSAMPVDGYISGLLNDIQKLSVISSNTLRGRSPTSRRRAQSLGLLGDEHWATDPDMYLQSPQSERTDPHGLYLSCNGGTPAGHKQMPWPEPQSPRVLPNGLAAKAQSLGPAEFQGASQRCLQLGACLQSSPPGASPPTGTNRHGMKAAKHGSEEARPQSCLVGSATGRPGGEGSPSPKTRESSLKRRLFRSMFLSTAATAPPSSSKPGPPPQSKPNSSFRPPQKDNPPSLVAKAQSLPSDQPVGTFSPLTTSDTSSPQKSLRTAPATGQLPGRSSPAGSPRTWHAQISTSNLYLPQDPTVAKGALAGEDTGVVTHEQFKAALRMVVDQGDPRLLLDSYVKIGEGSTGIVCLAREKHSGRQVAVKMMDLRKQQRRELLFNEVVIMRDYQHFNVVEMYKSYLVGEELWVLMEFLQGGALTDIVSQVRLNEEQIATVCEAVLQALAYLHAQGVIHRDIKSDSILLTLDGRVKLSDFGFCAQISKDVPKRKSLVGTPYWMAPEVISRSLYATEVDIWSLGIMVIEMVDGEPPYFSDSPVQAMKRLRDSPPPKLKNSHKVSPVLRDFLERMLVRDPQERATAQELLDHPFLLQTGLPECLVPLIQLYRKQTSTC
Structure (SMILES),inhibition [1],inhibition [2],inhibition [3],inhibition [4],inhibition [5],inhibition [6],inhibition [7],inhibition [8],inhibition [9],inhibition [10],inhibition [11],inhibition [12],inhibition [13],inhibition [14],inhibition [15],inhibition [16],inhibition [17],inhibition [18],inhibition [19],inhibition [20]
COc1ccc(-c2cc(-c3c[nH]nc3-c3ccccn3)ccn2)cc1,-3.15%,9.84%,40.9%,20.2%,64.2%,15.3%,63.3%,10.8%,41%,3.29%,5.41%,12.3%,48.3%,14.1%,59.8%,3.73%,5.23%,3.35%,35.6%,-6.83%
CCn1c(-c2nonc2N)nc2cnc(Oc3cccc(NC(=O)c4ccc(N(C)C)cc4)c3)cc21,-2.65%,0.6%,9.02%,0.27%,1.9%,-1.02%,4.81%,2.14%,1.78%,1.38%,1.03%,2.77%,6.27%,1.77%,3.99%,0.57%,1.96%,2.48%,2.42%,-3.9%
N#Cc1c(NC(=O)c2ccc(F)cc2)sc2c1CCCC2,-6.51%,0.33%,1.93%,-0.63%,0.11%,-1.3%,2.69%,1.76%,2.3%,1.04%,-0.02%,0.83%,1.49%,1.79%,4.24%,-0.03%,1.01%,3.54%,2.41%,-1.93%
COc1cc(N2CCN(C(C)C)CC2)ccc1Nc1nc(Nc2ccc(F)cc2C(N)=O)c2cc[nH]c2n1,3.58%,-0.24%,1.64%,1.72%,2.38%,1.19%,2.15%,1.11%,2.74%,-0.7%,7.02%,0.29%,1.6%,3.76%,3.4%,88.3%,88.8%,-0.12%,2.78%,3.89%
O=C(O[C@H]1CN[C@H](C#Cc2cc3ncnc(Nc4ccc(Cc5ccccc5)cc4)c3s2)C1)N1CCOCC1,-5.73%,-0.19%,-0.38%,-0.52%,0.08%,-2.99%,-0.59%,-0.95%,1.06%,0.08%,0.76%,-1.94%,2.37%,-0.06%,0.2%,1.1%,0.46%,-0.08%,-0.38%,-5.65%
CC1=C(C(=O)Nc2cc(Cl)c3[nH]ncc3c2)C(c2ccc(C(F)(F)F)cc2)CC(=O)N1 (stereo not given),-3.39%,3.18%,3.01%,4.1%,2.88%,1.43%,4.53%,4.06%,4.83%,2.02%,3.3%,3.38%,4.41%,2.62%,1.72%,2.22%,2.26%,3.63%,3.51%,-4.79%
COc1ccc(-c2nn3ncccc3c2-c2ccnc(Nc3ccc4c(c3)OCCO4)n2)cc1,-1.85%,-0.56%,13.9%,3.27%,34.6%,20.9%,63.3%,11.9%,55%,2.65%,32.3%,2.95%,33.3%,2.5%,25.8%,8.08%,35.2%,5.47%,33.2%,1.61%
COc1cccc(-n2ncc3c(N/N=C/c4ccc(F)cc4)ncnc32)c1,5.5%,44.1%,79.3%,51.2%,84.5%,51.7%,85.4%,63.6%,88.8%,12.8%,38.8%,58.5%,86.1%,21.1%,75.8%,2.82%,3.76%,9.51%,57.9%,-4.72%
O=C(Nc1n[nH]c2cc(-c3ccc(F)cc3)ccc12)C1CC1,-5.36%,9.03%,23.3%,11.3%,46.6%,11.5%,55.2%,7.91%,33.9%,19.5%,69.4%,10.8%,40.1%,5.81%,40.4%,1.12%,2.06%,3.46%,12.3%,-5.44%
COc1cc2ncn(-c3cc(OCc4ccccc4C(F)(F)F)c(C(=O)N(C)C)s3)c2cc1OC,-4.14%,1.36%,9.93%,2.27%,16.3%,1.09%,14.9%,2.35%,13.2%,-0.89%,1.37%,1.14%,17.4%,2.99%,18.7%,0.27%,0.78%,4.85%,11.8%,-0.33%
COc1ccc2[nH]c3c4[nH]c5ccc(OC)cc5c4c4c(c3c2c1)C(=O)NC4=O,-0.34%,7.87%,36.1%,10.7%,45.3%,10.1%,47.7%,29.6%,72.5%,9.34%,33.7%,15.4%,52.3%,6.32%,34%,13.8%,58.3%,3.1%,12.1%,11%
COc1ccc2c(-c3ccnc(Nc4cccc(OC(F)(F)F)c4)n3)cnn2n1,6.82%,3.39%,4.4%,3.04%,15.7%,1.37%,11.9%,4.44%,9.67%,0.99%,6.33%,4.09%,8.45%,4.8%,17%,2.4%,5.73%,4.05%,19.1%,-4.17%
COc1cccc(-c2c[nH]c3c(N/N=C/c4ccncc4)ncnc23)c1,-1.79%,65%,91.1%,76.2%,93.6%,76.5%,92.5%,79.8%,92.6%,11.8%,57.7%,73%,93.2%,57.6%,81.7%,0.85%,1.19%,41.8%,78.6%,-2.43%
Fc1cccc(COc2ccc(Nc3ncnc4sc(-c5ccco5)cc34)cc2Cl)c1,-3.19%,3.34%,3.39%,3.3%,5.3%,0.31%,1.04%,3.83%,2.01%,1.83%,2.74%,3.33%,3.8%,4.81%,8.56%,3.35%,4.37%,4.36%,7.39%,-6.97%
Nc1ncc(-c2cccc(S(N)(=O)=O)c2)c2scc(-c3ccc(F)c(Cl)c3)c12,-1.87%,35.4%,84.7%,69.4%,93.5%,64.2%,93.9%,55.3%,91.4%,5.83%,35%,62.6%,92.4%,60.5%,87.6%,4.32%,13.8%,35.4%,78.4%,-4.87%
CCn1cc(-c2ccnc3[nH]ccc23)c(-c2cccc(NC(=O)Nc3ccc(OCc4ccccc4)cc3)c2)n1,3.29%,1.22%,-1.34%,1.15%,3.55%,1.36%,3.02%,0.71%,2.72%,-0.6%,-0.74%,0.58%,0.94%,1.03%,2.88%,0.6%,0.71%,0.39%,6.44%,0.7%
CNC(=O)c1cc(-c2ccc(F)cc2)cc(-c2ccc(S(=O)(=O)N3CCCC3)cc2)c1N,-8.22%,2.54%,2.4%,3.29%,3.32%,0.22%,0.79%,1.67%,1.16%,2.5%,2.16%,3.15%,4.16%,3.12%,5.19%,1.91%,2.88%,2.17%,3.71%,-5.35%
CC(C)COC(=O)c1ccc2c(c1)/C(=C/Nc1ccc(S(N)(=O)=O)cc1)C(=O)N2,0.35%,1.63%,21.7%,4.36%,26.6%,4.24%,33.2%,3.65%,28.9%,5.23%,43.4%,4.12%,28.8%,1.58%,36.3%,-0.71%,4.93%,3.59%,20.4%,1.97%
CNC(=O)c1cncc(/C=C/c2ccccc2Cl)c1,3.32%,-0.16%,14.2%,2.14%,24.1%,3.34%,20%,1.38%,17.3%,0.79%,8.51%,3.01%,27%,7.06%,33.6%,0.91%,0.92%,4.13%,21.1%,4.02%
CC(=O)NCc1cccc(C#Cc2cncnc2Nc2ccc(OCc3cccc(F)c3)c(Cl)c2)c1,-2.72%,-0.06%,1.65%,2.49%,-0.68%,1.1%,-0.38%,2.02%,-0.7%,2%,1.56%,1.3%,2.58%,-0.31%,2.82%,-0.48%,0.2%,-0.67%,-0.87%,-0.21%
Nc1nc(-c2cccc(Cl)c2)c(-c2ccc3ncccc3n2)s1,-0.98%,3.98%,11.2%,7.52%,19.9%,3.37%,20.2%,6.97%,16.9%,3.18%,7.84%,5.66%,15.3%,3.63%,15.7%,5.48%,7.43%,3.3%,7.05%,-6.08%
CS(=O)(=O)CCNCc1coc(-c2ccc3ncnc(Nc4ccc(OCc5ccccc5)cc4)c3c2)c1,-4.66%,1.64%,0.28%,4.11%,4.46%,1.21%,1.86%,2.14%,4.18%,1.94%,4.02%,3.03%,2.89%,4.85%,7.39%,2.87%,9.68%,3.06%,4.08%,-2.71%

# From ChEMBL document CHEMBL1961873, “Compounds: GSK PKIS; Assays: Nanosyn kinase panel” (2012)
